# Laboratory results from the supplement of paper PMC3334620.
# In all, about 33,000 sequences were measured (“E-score (-0.5 to 0.5)”: median about -0.054, highest 2% from about 0.39 on). Many of the other results were omitted from the sample, so the highest values are more common in it than they were.
# Target: Ylr278c (UniProt Q05854)
# Assay: PBM E-score (8-mer binding enrichment) (E-score (-0.5 to 0.5)); higher = stronger / more preferred TF binding
# Details: protein concentration: 200 nM; construct: GST-DNA-binding domain
# Protocol: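 Universal 'all 10-mer' protein binding microarrays (Agilent AMADID 015681) probed with GST-tagged S. cerevisiae TFs (full-length or DBD) made by in vitro transcription/translation (PURExpress), about 100-200 nM. Bound TF was detected with fluorescent anti-GST. Each ungapped 8-mer (which stands for itself and its reverse complement) is scored by the PBM enrichment score (E-score), a modified Wilcoxon-Mann-Whitney statistic from -0.5 to +0.5, computed with the Universal PBM Analysis Suite. Scale: above 0.35 generally sequence-specific binding.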
# Chain of UniProt Q05854 (Q05854 whole entry): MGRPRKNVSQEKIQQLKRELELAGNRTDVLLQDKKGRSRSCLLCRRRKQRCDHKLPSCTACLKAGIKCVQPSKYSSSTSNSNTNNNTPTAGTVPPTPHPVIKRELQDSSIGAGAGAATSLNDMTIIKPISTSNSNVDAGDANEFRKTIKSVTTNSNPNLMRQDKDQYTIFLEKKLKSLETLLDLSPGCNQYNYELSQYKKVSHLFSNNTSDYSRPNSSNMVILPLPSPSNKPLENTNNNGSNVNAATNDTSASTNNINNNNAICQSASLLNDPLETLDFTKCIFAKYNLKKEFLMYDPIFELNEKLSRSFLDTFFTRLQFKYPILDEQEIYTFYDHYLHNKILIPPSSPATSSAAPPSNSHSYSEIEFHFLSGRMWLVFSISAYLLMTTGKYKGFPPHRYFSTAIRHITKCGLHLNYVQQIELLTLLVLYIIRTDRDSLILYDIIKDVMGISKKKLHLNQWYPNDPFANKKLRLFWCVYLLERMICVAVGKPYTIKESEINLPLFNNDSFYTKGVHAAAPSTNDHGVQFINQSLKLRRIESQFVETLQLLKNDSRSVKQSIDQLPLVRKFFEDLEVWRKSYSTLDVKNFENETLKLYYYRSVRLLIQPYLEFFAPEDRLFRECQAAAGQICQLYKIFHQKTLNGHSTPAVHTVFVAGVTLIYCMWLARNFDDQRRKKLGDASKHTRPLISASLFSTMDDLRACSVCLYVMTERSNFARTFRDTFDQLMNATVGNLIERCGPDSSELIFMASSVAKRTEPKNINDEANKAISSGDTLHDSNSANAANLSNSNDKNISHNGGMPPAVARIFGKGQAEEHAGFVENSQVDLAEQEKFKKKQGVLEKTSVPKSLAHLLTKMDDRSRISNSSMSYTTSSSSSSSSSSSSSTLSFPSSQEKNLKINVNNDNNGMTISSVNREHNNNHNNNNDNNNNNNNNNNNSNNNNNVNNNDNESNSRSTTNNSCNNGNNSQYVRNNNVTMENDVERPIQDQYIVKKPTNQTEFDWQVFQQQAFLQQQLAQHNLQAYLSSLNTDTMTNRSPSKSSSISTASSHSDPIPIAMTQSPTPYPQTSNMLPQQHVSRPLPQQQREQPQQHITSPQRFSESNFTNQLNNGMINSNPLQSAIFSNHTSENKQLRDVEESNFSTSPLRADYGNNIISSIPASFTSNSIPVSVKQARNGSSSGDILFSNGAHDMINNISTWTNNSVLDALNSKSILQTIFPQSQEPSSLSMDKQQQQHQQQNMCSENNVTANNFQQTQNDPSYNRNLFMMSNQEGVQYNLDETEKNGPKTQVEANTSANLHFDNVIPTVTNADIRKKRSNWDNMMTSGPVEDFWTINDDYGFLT
row,Sequence,PBM E-score
1,GCGCATAA,-0.0332
2,GAAACTCA,-0.0472
3,AATGCATT,-0.0548
4,CGACCGAA,0.148
5,CGCGCTTA,0.0847
6,CATCCCCA,-0.109
7,CAGGTCAG,-0.0413
8,ATTCCGAA,0.456
9,CTCCCCGA,0.268
10,AGGAGAGC,-0.275
11,CAGGTTCC,0.0369
12,CTGCGGAA,0.214
13,CCATAGGG,-0.154
14,GGTGTGAC,-0.172
15,AACCCAGG,-0.176
16,CGGAGCAA,0.456
17,CTCTCCGA,0.394
18,ATCCGAGA,0.299
19,CCTATCCG,0.114
20,CATCCGCG,0.197
21,CGTTCGGA,0.41
22,CCACTGAG,-0.208
23,ATACTCCA,-0.0317
24,AACCGGAA,0.391
25,ATCCGACC,0.234

row,Sequence,PBM E-score
1,AGGCGGCG,0.193
2,ATCTCCAG,-0.0917
3,CAGGAGCG,-0.00543
4,ATCCGAAT,0.395
5,TCGGAACA,0.417
6,GCCACCAA,-0.0527
7,CGTCCGGA,0.43
8,CTCCGACA,0.438
9,CCCTCCGA,0.405
10,GGGAATCA,-0.0137
11,GGACTGAA,-0.00012
12,CTTCGGTA,0.0846
13,CTCCTATC,-0.0262
14,CGAGTCCG,0.391
15,ACGCCGGG,0.365
16,GGGGTCAC,-0.0137
17,GCGGATTA,0.261
18,GAGCCGCA,0.0873
19,CCGGACGC,0.364
20,GCCAGAGA,-0.194
21,GCTAAATA,-0.231
22,TAGTACGA,-0.0816
23,ACACTAAC,0.0293
24,ACCCGGAA,0.394
25,CTTAAGAA,-0.14

row,Sequence,PBM E-score
1,CCGCTCCC,0.191
2,TATCCGAA,0.371
3,TACGGACA,0.257
4,CGTCTGGA,-0.166
5,CGGTCAGA,0.0192
6,ACCCGGTG,0.277
7,AATGCCGA,0.392
8,CGGAATTC,0.464
9,CGTCCGAG,0.296
10,CTCCGTCA,0.421
11,ATCCCCGG,0.425
12,GCCCCGGA,0.439
13,GGTCGGAA,0.338
14,ACCGCGAC,0.0815
15,CCGGAGAC,0.444
16,CGGACATC,0.421
17,GCTGTCTA,-0.154
18,GGCAGCGA,0.0771
19,GCCCGGAA,0.423
20,CCGGGGGA,0.378
21,AAGTCCGC,0.46
22,GTGGCCCA,-0.196
23,ATACGATA,-0.118
24,CGCTAGGC,-0.0311
25,ATGAGCCG,-0.00632

row,Sequence,PBM E-score
1,ATACACAT,-0.212
2,CAACTTAG,0.0176
3,ACGCAAAG,-0.0959
4,AAGTTCCG,0.42
5,ATTGTAGG,-0.0526
6,GTACTGGA,-0.156
7,GGGACCGA,0.164
8,TACCCCGA,0.411
9,CATTCTCC,0.191
10,CGTATGCC,0.107
11,ACTGTTTC,-0.0349
12,ATTCCAGA,0.0166
13,AGAATTCC,0.283
14,ATCGGGGG,0.209
15,AGCCGGTG,0.246
16,AACGGAAA,0.374
17,AACCCGGT,0.304
18,AGTCCTGC,-0.116
19,ACCATAGA,0.00619
20,AGTCTCCG,0.434
21,TAACAACA,-0.124
22,TACCGGGA,0.381
23,GCGCCGTA,0.231
24,CATCGGTA,0.261
25,GCGTCCGA,0.292

row,Sequence,PBM E-score
1,GACAGGGC,-0.0701
2,ACTCCTAT,-0.0311
3,CCTCCGCA,0.359
4,GCCGGTGA,0.298
5,GGTTCGAA,0.0257
6,TAACCGCA,0.0534
7,CGAATCCA,-0.0549
8,CCACCGGG,0.329
9,ACTGACAG,-0.0502
10,CATGTACG,-0.0652
11,GGGAGTAA,0.0663
12,GCTAAGAC,-0.0188
13,GCGGAACC,0.254
14,GGGGCGTA,0.0266
15,AGACGGAA,0.238
16,GGGAGAGA,-0.201
17,CCTCCTAA,-0.122
18,CCCCGGGC,0.342
19,CATTTCCG,0.406
20,GGTTCCGA,0.384
21,CCCGGAGG,0.439
22,CAGAATAG,-0.179
23,TAGGAGAA,-0.134
24,ATCTCCGC,0.47
25,TGTTGAAA,-0.0138

row,Sequence,PBM E-score
1,CATCTTTA,-0.0964
2,CCTTCGGA,0.424
3,GGGATGCA,-0.0857
4,ATAGAGAC,-0.248
5,AACGGACT,0.328
6,GATTCTAC,0.107
7,CAACCCCC,-0.0384
8,AGTCTCCC,0.102
9,AAAGCCTT,-0.162
10,AATGCTTC,0.0555
11,ATAGGACA,-0.311
12,TACCAGGA,-0.0496
13,CCGCGGAG,0.449
14,ATTGATCC,0.282
15,AAAATCCC,0.263
16,GTCCGGTA,0.366
17,ACGTCCGA,0.346
18,AAATGCCA,-0.131
19,AATGCCGT,0.381
20,CGACTCCC,0.0244
21,CCCGGAGA,0.476
22,CACGTCAA,-0.202
23,AACACTTG,-0.16
24,ATCTCTGG,-0.239
25,GCCCCGGC,0.259

row,Sequence,PBM E-score
1,ACCGGAGA,0.475
2,ACCGCCGG,0.403
3,GAGCCGGC,0.325
4,AGGTCCGC,0.333
5,ATCCTGGA,-0.101
6,CCGGACAG,0.357
7,ATCTGTGC,-0.167
8,CCCCCGGC,0.254
9,GGCGACGA,-0.172
10,AGGAGGTA,-0.0558
11,CCGCGGGC,0.367
12,CCGTCGTA,0.0447
13,AATCCGTA,0.195
14,GCGTCGAA,-0.0135
15,CGGAGTGC,0.438
16,AACCGGAG,0.48
17,ACCTTGTC,-0.192
18,ATCTGAAA,-0.039
19,GGGGAGAA,0.0935
20,CTCAGCCA,-0.0917
21,CCACTTCC,0.0941
22,AAGCGGCG,0.222
23,GATCCGTA,0.158
24,ACAGCAGC,-0.191
